# Experimental data reported in paper PMC7862700, “An all-to-all approach to the identification of sequence-specific readers for epigenetic DNA modifications on cytosine”.
# Legend:
# Experiment in all cases: DAPPL (digital affinity profiling via proximity ligation, sequencing); 10 mM Tris-HCl pH 7.5, 50 mM NaCl, 1 mM DTT, 4% glycerol, room temperature, 30 min; GST-TFs on glutathione beads, 16-mer random dsDNA library, 0.1% formaldehyde crosslink after washing; high values mean tight binding
# [1] = biological target: T1, FLI1 (Homo sapiens, UniProt Q01543 1-452); settings: protein: recombinant; tags: N-terminal GST; dsDNA, one strand shown
# T1 sequence: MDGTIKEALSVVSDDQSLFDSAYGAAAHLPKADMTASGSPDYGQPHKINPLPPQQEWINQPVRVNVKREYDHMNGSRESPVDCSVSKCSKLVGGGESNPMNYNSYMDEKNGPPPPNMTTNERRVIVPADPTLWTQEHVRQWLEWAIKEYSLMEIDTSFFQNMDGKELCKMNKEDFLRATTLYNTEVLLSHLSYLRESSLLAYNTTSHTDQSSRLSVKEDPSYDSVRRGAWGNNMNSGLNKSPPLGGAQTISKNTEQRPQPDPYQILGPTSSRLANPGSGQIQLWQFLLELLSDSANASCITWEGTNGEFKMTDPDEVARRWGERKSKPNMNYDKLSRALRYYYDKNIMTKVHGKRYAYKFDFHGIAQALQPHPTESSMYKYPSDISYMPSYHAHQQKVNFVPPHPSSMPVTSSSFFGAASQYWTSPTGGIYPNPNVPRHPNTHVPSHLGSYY
# Method in brief: (§1)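 In yeast, human transcription factors were expressed with a GST fusion, then pulled down on glutathione beads and given DNA barcodes. Pooled with a tag-only sample, they were exposed to 200 nmole of a 16-mer random double-stranded DNA library (Tris/NaCl/DTT/glycerol buffer, room temperature, 30 min), washed, crosslinked with 0.1% formaldehyde, proximity-ligated using BsaI/T4 ligase for 1 h at 37 °C, PCR-amplified and read on an Illumina NextSeq500. Each hexamer's frequency of reads for a factor, divided by the matching frequency for the tag-only sample, gives the binding signal.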
# [2] = biological target: T2, ELK1 (Homo sapiens, UniProt P19419 1-428); settings: protein: recombinant; tags: N-terminal GST; dsDNA, one strand shown
# T2 sequence: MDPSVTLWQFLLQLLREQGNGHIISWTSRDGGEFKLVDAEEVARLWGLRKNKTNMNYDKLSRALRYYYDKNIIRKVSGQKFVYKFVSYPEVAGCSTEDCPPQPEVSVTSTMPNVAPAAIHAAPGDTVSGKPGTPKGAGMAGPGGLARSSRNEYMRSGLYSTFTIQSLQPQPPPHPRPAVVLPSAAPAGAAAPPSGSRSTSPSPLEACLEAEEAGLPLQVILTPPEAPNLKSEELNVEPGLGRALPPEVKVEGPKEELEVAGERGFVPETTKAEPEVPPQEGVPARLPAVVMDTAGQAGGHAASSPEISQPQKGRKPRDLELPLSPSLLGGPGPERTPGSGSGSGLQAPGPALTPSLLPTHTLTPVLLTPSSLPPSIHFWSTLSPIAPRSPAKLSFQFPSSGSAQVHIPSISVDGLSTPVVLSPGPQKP
# Method in brief: as §1
# [3] = biological target: T3, GABPA (Homo sapiens, UniProt Q06546 1-454); settings: protein: recombinant; tags: N-terminal GST; dsDNA, one strand shown
# T3 sequence: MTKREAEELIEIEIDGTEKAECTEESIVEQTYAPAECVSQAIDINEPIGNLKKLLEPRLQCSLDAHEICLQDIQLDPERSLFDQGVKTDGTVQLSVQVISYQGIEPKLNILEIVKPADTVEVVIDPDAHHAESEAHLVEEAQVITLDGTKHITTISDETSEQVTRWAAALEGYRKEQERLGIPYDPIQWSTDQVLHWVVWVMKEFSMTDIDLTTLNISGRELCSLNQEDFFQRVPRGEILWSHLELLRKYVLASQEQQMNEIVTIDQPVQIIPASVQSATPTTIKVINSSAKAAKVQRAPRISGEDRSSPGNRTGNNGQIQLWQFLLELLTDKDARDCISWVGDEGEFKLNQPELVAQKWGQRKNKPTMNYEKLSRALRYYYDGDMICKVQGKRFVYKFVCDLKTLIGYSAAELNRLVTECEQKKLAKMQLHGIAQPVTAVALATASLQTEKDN
# Method in brief: as §1
# [4] = biological target: T4, ERG (Homo sapiens, UniProt P11308 1-479); settings: protein: recombinant; tags: N-terminal GST; dsDNA, one strand shown
# T4 sequence: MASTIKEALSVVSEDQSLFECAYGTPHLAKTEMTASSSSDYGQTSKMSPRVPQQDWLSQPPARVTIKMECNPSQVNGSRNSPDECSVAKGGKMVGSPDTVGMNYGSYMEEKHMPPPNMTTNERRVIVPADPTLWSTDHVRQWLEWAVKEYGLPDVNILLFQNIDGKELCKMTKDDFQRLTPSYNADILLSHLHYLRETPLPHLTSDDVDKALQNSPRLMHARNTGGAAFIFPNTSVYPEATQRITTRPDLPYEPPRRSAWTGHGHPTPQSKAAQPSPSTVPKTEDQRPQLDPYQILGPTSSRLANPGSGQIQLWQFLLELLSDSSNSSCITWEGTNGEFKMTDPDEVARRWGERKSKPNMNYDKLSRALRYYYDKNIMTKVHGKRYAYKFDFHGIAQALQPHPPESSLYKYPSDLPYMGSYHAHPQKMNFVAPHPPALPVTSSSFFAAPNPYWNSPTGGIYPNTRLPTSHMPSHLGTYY
# Method in brief: as §1
# [5] = biological target: ELF1 (Homo sapiens, UniProt P32519 1-619); settings: protein: recombinant; tags: N-terminal GST; dsDNA, one strand shown
# Method in brief: as §1
# [6] = biological target: T5, EHF (Homo sapiens, UniProt Q9NZC4 1-300); settings: protein: recombinant; tags: N-terminal GST; dsDNA, one strand shown
# T5 sequence: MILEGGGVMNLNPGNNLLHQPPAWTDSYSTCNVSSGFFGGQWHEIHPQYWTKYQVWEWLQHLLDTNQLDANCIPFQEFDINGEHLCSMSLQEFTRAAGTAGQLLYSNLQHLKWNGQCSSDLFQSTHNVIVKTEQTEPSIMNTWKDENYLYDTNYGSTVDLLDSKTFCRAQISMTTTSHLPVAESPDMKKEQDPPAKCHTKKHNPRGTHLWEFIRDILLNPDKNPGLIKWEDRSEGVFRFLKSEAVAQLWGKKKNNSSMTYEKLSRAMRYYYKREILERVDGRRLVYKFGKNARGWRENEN
# Method in brief: as §1
# [7] = biological target: SPI1 (Homo sapiens, UniProt P17947 1-270); settings: protein: recombinant; tags: N-terminal GST; dsDNA, one strand shown
# Method in brief: as §1
# [8] = biological target: SPIB (Homo sapiens, UniProt Q01892 1-262); settings: protein: recombinant; tags: N-terminal GST; dsDNA, one strand shown
# Method in brief: as §1
# [9] = biological target: T6, ELK3 (Homo sapiens, UniProt P41970 1-407); settings: protein: recombinant; tags: N-terminal GST; dsDNA, one strand shown
# T6 sequence: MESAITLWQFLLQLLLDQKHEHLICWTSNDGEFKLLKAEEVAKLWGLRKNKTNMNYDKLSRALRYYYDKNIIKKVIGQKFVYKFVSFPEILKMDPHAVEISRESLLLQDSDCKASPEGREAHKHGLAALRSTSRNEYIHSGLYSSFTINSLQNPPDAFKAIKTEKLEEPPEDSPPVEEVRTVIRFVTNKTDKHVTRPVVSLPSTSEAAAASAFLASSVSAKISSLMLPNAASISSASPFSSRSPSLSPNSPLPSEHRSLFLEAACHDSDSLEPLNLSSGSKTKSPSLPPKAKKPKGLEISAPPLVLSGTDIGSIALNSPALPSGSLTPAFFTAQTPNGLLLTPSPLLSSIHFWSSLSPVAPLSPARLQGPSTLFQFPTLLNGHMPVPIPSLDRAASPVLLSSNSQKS
# Method in brief: as §1
# [10] = biological target: T7, FEV (Homo sapiens, UniProt Q99581 1-238); settings: protein: recombinant; tags: N-terminal GST; dsDNA, one strand shown
# T7 sequence: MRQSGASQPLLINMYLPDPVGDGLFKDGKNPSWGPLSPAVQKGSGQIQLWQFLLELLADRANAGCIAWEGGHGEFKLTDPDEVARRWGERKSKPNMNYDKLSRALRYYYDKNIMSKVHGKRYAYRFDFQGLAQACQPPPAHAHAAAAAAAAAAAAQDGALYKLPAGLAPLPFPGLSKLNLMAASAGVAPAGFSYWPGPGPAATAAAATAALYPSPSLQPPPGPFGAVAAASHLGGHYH
# Method in brief: as §1
# [11] = biological target: ETV5 (Homo sapiens, UniProt P41161 1-510); settings: protein: recombinant; tags: N-terminal GST; dsDNA, one strand shown
# Method in brief: as §1
# [12] = biological target: HSF1 (Homo sapiens, UniProt Q00613 1-529); settings: protein: recombinant; tags: N-terminal GST; chain copies: 3; dsDNA, one strand shown
# Method in brief: as §1
# [13] = biological target: T8, SPIC (Homo sapiens, UniProt Q8N5J4 1-248); settings: protein: recombinant; tags: N-terminal GST; dsDNA, one strand shown
# T8 sequence: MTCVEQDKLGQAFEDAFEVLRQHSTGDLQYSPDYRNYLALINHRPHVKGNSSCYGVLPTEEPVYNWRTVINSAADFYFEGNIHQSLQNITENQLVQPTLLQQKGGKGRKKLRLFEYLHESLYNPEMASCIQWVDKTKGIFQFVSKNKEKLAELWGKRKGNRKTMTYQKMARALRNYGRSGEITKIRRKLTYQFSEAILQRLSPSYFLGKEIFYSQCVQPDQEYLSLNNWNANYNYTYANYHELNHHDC
# Method in brief: as §1
# [14] = biological target: ELF4 (Homo sapiens, UniProt Q99607 1-663); settings: protein: recombinant; tags: N-terminal GST; dsDNA, one strand shown
# Method in brief: as §1
# [15] = biological target: T9, ELK4 (Homo sapiens, UniProt P28324-2 1-405); settings: protein: recombinant; tags: N-terminal GST; dsDNA, one strand shown
# T9 sequence: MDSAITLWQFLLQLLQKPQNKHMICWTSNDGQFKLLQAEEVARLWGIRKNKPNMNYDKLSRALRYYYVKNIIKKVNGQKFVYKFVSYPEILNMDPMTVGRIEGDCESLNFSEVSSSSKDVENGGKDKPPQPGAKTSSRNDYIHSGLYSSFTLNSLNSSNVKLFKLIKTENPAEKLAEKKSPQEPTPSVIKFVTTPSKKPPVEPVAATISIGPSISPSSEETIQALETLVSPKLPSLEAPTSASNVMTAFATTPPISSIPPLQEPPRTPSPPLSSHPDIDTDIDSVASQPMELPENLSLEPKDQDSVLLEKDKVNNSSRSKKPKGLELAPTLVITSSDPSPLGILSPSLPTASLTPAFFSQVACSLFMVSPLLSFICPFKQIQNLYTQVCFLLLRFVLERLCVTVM
# Method in brief: as §1
# [16] = biological target: T10, ETV2 (Homo sapiens, UniProt O00321 1-342); settings: protein: recombinant; tags: N-terminal GST; dsDNA, one strand shown
# T10 sequence: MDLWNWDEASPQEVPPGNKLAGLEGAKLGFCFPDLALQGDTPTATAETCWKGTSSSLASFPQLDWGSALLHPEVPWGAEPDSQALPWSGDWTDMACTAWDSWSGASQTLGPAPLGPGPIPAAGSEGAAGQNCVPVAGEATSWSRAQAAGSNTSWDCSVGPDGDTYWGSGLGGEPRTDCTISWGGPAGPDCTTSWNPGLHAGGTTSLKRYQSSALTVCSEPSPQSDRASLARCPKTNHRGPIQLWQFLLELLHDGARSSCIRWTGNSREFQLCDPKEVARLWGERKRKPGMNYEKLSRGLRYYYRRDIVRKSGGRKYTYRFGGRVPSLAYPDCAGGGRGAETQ
# Method in brief: as §1
# [17] = biological target: T11, ELF3 (Homo sapiens, UniProt P78545 1-371); settings: protein: recombinant; tags: N-terminal GST; dsDNA, one strand shown
# T11 sequence: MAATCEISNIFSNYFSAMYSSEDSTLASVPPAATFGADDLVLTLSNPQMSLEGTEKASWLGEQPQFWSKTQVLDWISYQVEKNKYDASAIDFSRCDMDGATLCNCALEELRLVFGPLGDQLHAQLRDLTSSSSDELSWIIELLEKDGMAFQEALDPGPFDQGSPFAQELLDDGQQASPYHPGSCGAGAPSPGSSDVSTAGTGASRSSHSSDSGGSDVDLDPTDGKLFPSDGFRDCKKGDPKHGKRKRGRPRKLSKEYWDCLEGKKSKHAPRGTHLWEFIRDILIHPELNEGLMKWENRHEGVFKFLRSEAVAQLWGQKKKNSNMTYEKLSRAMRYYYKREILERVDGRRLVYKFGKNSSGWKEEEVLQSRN
# Method in brief: as §1
# [18] = biological target: CRX (Homo sapiens, UniProt O43186 1-299); settings: protein: recombinant; tags: N-terminal GST; dsDNA, one strand shown
# Method in brief: as §1
# [19] = biological target: ETV1 (Homo sapiens, UniProt P50549 1-477); settings: protein: recombinant; tags: N-terminal GST; dsDNA, one strand shown
# Method in brief: as §1
# HSF1, sequence (Q00613 whole entry): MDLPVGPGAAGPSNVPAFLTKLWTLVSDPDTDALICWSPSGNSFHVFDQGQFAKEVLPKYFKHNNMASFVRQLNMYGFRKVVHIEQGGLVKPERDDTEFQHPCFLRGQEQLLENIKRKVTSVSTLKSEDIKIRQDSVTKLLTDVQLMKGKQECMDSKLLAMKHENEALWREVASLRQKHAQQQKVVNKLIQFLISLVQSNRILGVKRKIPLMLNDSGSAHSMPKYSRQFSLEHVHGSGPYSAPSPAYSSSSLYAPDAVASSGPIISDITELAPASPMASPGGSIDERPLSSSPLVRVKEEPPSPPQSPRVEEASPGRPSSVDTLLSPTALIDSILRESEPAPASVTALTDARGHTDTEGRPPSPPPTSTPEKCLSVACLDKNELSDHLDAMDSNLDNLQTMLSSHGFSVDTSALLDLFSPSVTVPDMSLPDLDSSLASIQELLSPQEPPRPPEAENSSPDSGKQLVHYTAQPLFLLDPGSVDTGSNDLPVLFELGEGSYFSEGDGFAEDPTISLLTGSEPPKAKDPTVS
# ETV1, sequence (P50549 whole entry): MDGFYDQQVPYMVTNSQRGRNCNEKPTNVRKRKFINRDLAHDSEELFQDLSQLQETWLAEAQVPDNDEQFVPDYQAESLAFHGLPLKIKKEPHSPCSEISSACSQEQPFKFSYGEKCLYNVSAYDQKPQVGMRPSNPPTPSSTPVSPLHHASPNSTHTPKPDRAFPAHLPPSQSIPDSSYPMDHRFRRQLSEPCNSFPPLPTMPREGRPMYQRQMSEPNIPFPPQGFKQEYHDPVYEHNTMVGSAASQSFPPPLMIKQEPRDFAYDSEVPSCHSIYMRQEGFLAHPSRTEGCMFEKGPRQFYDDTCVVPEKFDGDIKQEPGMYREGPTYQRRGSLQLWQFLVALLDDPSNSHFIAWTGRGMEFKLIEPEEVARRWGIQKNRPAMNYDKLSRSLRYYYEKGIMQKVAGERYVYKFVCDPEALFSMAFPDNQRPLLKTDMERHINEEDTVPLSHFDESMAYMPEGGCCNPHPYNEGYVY
# ETV5, sequence (P41161 whole entry): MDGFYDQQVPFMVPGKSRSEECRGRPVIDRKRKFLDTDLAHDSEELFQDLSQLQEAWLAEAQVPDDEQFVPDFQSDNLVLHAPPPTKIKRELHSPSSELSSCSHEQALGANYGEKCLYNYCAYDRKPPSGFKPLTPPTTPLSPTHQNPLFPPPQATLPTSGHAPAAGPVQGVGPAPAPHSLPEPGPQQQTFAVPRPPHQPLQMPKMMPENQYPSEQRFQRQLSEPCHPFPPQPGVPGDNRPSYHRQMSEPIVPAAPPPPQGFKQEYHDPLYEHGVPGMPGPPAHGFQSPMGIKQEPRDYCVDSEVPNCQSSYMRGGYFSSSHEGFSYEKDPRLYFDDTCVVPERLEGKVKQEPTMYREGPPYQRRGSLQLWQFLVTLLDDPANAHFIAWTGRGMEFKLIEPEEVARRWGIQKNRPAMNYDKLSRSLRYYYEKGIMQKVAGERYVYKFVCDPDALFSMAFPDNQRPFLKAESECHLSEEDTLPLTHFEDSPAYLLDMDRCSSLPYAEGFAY
# ELF4, sequence (Q99607 whole entry): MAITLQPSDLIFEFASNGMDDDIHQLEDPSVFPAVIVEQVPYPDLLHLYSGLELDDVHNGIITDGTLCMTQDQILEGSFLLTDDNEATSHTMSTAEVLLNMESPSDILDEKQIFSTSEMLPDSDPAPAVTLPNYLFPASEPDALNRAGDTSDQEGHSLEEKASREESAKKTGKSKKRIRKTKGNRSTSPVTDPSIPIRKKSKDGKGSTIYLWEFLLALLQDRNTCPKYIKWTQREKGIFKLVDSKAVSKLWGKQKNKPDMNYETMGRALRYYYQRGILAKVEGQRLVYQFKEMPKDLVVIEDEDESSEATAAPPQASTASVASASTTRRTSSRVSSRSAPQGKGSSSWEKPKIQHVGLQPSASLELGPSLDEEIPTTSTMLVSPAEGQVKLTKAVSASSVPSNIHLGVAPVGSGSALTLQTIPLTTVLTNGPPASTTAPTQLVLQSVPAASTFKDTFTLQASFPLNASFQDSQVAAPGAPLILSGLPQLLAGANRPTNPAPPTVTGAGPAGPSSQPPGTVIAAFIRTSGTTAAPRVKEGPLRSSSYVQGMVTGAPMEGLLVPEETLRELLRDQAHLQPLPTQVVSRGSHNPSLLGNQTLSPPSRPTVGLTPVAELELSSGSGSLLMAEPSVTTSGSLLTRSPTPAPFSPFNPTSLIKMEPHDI
# SPIB, sequence (Q01892 whole entry): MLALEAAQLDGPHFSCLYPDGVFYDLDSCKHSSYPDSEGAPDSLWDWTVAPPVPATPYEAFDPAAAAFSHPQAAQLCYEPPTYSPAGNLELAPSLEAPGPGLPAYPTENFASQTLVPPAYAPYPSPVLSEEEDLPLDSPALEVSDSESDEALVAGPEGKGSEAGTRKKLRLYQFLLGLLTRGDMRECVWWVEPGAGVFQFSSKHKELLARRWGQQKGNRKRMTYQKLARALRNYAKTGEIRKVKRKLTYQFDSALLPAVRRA
# ELF1, sequence (P32519 whole entry): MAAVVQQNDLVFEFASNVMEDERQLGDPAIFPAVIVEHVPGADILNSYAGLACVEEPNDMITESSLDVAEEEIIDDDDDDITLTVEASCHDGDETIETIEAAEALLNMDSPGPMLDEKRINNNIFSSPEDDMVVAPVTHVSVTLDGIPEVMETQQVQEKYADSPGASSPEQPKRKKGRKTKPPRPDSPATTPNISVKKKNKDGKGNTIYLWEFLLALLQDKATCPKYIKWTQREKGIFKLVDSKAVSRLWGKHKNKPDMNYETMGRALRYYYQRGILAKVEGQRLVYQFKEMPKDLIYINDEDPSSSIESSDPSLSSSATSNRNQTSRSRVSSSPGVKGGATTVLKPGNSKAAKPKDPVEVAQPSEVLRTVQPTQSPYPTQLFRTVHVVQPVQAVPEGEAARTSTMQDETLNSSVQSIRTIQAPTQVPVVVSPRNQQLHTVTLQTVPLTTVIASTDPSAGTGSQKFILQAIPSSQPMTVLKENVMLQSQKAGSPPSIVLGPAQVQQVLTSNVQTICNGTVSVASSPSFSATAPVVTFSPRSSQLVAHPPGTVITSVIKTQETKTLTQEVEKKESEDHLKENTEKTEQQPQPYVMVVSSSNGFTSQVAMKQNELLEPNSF
# CRX, sequence (O43186 whole entry): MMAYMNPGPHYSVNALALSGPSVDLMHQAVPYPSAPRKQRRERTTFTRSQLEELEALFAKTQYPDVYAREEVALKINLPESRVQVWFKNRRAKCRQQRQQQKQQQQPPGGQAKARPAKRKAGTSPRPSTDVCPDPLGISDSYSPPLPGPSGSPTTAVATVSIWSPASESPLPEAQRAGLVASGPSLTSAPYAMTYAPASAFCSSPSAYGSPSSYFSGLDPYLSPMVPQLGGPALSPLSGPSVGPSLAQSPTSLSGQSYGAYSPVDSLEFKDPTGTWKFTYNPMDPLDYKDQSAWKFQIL
sequence,measurement,setting,value
CCCGTT,binding signal,[1],"1.17 fold enrichment (6-mer frequency, TF over GST control)"
same,binding signal,[2],"1.08 fold enrichment (6-mer frequency, TF over GST control)"
same,binding signal,[3],"1.21 fold enrichment (6-mer frequency, TF over GST control)"
same,binding signal,[4],"1.26 fold enrichment (6-mer frequency, TF over GST control)"
same,binding signal,[5],"1.12 fold enrichment (6-mer frequency, TF over GST control)"
same,binding signal,[6],"1.15 fold enrichment (6-mer frequency, TF over GST control)"
same,binding signal,[7],"1.28 fold enrichment (6-mer frequency, TF over GST control)"
same,binding signal,[8],"1.19 fold enrichment (6-mer frequency, TF over GST control)"
same,binding signal,[9],"1.18 fold enrichment (6-mer frequency, TF over GST control)"
same,binding signal,[10],"1.13 fold enrichment (6-mer frequency, TF over GST control)"
same,binding signal,[11],"1.21 fold enrichment (6-mer frequency, TF over GST control)"
same,binding signal,[12],"1.03 fold enrichment (6-mer frequency, TF over GST control)"
same,binding signal,[13],"1.07 fold enrichment (6-mer frequency, TF over GST control)"
same,binding signal,[14],"1.15 fold enrichment (6-mer frequency, TF over GST control)"
same,binding signal,[15],"1.06 fold enrichment (6-mer frequency, TF over GST control)"
same,binding signal,[16],"1.18 fold enrichment (6-mer frequency, TF over GST control)"
same,binding signal,[17],"1.26 fold enrichment (6-mer frequency, TF over GST control)"
same,binding signal,[18],"1.02 fold enrichment (6-mer frequency, TF over GST control)"
same,binding signal,[19],"1.03 fold enrichment (6-mer frequency, TF over GST control)"
